# Test results from ChEMBL document CHEMBL1961873, “Compounds: GSK PKIS; Assays: Nanosyn kinase panel” (2012).
# What was measured:
# [1] = molecular target: Tyrosine-protein kinase Fyn (Homo sapiens) (UniProt P06241); conditions: at 1 µM
# [2] = molecular target: Tyrosine-protein kinase HCK (Homo sapiens) (UniProt P08631); conditions: at 0.1 µM
# [3] = molecular target: Tyrosine-protein kinase HCK (Homo sapiens) (UniProt P08631); conditions: at 1 µM
# [4] = molecular target: Insulin-like growth factor 1 receptor (Homo sapiens) (UniProt P08069); conditions: at 0.1 µM
# Insulin-like growth factor 1 receptor (Homo sapiens), sequence (P08069 31-736 limits assumed): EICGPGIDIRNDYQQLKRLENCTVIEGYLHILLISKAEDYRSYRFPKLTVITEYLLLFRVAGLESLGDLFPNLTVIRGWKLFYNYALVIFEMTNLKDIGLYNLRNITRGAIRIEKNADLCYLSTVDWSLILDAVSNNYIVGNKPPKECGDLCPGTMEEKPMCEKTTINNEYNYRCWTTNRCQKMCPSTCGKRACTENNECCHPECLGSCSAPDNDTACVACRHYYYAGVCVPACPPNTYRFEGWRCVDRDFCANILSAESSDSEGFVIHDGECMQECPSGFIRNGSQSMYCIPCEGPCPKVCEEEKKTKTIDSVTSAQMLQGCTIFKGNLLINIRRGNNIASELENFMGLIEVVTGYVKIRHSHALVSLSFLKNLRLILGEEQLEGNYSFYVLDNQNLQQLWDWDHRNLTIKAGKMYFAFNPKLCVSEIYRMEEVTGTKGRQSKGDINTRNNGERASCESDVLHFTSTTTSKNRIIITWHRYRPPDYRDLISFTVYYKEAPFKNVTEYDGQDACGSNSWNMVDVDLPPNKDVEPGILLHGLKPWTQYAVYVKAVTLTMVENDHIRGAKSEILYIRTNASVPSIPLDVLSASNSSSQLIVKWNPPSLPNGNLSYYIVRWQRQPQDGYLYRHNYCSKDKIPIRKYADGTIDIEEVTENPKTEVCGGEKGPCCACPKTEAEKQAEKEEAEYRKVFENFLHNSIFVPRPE
# Insulin-like growth factor 1 receptor (Homo sapiens), sequence (P08069 741-1367 limits assumed): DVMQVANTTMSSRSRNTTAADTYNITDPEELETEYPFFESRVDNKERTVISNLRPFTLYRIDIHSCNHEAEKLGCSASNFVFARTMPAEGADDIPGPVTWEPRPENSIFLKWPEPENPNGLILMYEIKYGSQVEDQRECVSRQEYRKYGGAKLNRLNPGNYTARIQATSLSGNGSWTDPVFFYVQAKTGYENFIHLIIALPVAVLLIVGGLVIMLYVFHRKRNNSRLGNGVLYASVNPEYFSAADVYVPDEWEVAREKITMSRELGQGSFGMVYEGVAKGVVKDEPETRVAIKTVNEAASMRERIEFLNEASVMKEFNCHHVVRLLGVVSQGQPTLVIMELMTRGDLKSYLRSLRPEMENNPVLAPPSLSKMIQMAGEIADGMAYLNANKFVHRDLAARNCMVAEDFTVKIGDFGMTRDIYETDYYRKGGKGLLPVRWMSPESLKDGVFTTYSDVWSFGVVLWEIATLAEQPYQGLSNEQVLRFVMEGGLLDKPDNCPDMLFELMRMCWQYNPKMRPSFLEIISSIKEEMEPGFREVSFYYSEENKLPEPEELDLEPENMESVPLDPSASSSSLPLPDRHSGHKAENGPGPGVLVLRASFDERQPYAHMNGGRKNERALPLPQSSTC
# [5] = molecular target: Insulin-like growth factor 1 receptor (Homo sapiens) (UniProt P08069); conditions: at 1 µM
# [6] = molecular target: Insulin receptor (Homo sapiens) (UniProt P06213); conditions: at 0.1 µM
# Insulin receptor (Homo sapiens), sequence (P06213 28-758 limits assumed): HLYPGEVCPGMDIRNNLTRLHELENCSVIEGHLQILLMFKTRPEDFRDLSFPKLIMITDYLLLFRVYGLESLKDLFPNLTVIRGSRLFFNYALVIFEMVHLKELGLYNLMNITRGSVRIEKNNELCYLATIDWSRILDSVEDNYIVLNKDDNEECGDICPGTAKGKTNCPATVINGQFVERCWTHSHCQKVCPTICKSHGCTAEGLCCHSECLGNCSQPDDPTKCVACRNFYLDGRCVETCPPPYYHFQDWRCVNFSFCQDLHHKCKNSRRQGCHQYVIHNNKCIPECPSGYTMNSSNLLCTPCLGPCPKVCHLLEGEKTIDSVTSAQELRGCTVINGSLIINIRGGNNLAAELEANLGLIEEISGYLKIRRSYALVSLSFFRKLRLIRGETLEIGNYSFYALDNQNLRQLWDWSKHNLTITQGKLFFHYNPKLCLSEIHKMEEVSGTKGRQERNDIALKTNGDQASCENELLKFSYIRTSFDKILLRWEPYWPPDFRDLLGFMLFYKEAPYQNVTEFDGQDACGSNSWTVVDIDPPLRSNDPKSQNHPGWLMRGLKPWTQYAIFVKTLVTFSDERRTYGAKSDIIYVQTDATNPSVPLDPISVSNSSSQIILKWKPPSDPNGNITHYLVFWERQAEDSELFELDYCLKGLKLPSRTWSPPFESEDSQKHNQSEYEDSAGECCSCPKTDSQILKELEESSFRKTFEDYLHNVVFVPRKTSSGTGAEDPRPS
# Insulin receptor (Homo sapiens), sequence (P06213 763-1382 limits assumed): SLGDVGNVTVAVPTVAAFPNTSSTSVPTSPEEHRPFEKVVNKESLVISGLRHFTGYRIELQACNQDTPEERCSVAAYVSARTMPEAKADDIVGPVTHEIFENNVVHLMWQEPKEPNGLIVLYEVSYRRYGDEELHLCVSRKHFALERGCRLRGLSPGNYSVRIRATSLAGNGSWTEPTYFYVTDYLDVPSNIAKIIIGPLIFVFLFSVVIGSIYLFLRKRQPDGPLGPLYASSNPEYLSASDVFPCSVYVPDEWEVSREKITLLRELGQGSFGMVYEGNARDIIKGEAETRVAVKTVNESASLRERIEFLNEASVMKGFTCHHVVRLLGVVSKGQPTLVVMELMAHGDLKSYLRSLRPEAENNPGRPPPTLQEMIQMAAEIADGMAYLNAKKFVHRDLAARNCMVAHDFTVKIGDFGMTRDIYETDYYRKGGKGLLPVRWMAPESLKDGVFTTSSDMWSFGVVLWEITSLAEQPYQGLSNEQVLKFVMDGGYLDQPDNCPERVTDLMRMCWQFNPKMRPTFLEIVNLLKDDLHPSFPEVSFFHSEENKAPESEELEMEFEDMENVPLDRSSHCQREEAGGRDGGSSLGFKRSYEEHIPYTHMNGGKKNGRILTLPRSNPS
# [7] = molecular target: Insulin receptor (Homo sapiens) (UniProt P06213); conditions: at 1 µM
# [8] = molecular target: Insulin receptor-related protein (Homo sapiens) (UniProt P14616); conditions: at 0.1 µM
# Insulin receptor-related protein (Homo sapiens), sequence (P14616 27-742 limits assumed): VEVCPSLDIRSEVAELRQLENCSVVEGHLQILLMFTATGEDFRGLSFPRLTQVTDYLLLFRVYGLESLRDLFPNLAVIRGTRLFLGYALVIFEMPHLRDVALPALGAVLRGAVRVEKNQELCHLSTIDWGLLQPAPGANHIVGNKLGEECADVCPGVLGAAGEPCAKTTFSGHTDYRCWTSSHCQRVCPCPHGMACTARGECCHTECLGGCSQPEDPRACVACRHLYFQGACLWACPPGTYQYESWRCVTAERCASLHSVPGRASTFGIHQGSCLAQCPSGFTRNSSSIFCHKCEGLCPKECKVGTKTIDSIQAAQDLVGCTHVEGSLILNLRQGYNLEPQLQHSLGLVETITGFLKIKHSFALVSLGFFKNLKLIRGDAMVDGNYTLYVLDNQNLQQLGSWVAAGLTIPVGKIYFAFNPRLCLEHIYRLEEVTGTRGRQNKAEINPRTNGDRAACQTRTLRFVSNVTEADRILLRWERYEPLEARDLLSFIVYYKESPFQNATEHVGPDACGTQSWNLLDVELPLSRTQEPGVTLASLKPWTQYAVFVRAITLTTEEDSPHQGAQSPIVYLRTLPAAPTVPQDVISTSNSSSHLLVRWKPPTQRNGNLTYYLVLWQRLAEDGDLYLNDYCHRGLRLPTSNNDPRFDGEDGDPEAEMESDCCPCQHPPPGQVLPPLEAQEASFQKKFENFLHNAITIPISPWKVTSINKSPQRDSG
# Insulin receptor-related protein (Homo sapiens), sequence (P14616 747-1297 limits assumed): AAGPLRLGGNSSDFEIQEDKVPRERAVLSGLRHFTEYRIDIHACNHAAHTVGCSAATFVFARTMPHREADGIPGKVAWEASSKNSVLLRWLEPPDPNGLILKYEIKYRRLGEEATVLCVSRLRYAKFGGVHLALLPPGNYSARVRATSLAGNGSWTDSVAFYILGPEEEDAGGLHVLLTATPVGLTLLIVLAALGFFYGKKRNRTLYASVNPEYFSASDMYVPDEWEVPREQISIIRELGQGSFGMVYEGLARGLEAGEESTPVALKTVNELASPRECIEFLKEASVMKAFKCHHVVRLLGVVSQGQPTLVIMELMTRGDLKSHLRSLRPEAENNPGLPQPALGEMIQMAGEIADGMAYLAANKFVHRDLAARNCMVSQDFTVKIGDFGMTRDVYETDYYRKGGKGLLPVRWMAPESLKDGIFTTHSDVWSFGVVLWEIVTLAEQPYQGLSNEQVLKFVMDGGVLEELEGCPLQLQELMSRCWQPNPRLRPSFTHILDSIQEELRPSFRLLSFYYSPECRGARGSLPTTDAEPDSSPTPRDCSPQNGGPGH
# [9] = molecular target: Insulin receptor-related protein (Homo sapiens) (UniProt P14616); conditions: at 1 µM
# [10] = molecular target: T1, Tyrosine-protein kinase ITK/TSK (Homo sapiens) (UniProt Q08881); conditions: at 0.1 µM;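 note: mean percent inhibition of ITK from the GSK PKIS screen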
# T1 sequence (whole entry): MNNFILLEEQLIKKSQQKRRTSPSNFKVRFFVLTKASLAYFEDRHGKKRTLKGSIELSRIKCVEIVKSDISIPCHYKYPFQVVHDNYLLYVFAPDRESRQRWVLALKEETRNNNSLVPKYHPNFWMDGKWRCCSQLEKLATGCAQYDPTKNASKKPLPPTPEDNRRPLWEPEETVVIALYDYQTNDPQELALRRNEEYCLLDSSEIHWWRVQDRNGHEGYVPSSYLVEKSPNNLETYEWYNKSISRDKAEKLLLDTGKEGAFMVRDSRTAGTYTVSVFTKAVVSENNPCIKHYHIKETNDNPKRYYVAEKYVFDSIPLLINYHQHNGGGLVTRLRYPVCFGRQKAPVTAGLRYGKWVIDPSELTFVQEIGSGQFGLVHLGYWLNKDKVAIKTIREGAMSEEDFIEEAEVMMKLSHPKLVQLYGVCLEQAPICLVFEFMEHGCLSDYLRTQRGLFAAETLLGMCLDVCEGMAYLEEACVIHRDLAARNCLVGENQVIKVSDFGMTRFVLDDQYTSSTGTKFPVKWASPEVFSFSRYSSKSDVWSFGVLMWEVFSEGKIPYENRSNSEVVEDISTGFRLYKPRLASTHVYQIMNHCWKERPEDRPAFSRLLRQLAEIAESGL
# Tyrosine-protein kinase HCK (Homo sapiens), sequence (P08631 2-526 limits assumed): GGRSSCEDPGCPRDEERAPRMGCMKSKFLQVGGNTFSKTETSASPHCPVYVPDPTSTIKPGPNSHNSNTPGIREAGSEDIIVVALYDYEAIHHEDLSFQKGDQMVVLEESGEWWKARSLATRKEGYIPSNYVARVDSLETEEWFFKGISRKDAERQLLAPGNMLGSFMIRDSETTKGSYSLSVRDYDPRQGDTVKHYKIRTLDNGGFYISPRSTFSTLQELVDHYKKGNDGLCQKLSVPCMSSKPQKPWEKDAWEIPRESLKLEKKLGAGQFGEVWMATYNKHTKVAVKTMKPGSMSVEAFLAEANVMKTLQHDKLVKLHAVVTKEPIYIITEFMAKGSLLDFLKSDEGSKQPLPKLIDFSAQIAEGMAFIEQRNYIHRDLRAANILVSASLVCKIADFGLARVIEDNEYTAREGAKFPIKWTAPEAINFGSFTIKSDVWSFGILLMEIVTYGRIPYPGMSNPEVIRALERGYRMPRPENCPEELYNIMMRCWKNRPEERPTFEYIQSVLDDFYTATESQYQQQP
# Tyrosine-protein kinase Fyn (Homo sapiens), sequence (P06241 2-537 limits assumed): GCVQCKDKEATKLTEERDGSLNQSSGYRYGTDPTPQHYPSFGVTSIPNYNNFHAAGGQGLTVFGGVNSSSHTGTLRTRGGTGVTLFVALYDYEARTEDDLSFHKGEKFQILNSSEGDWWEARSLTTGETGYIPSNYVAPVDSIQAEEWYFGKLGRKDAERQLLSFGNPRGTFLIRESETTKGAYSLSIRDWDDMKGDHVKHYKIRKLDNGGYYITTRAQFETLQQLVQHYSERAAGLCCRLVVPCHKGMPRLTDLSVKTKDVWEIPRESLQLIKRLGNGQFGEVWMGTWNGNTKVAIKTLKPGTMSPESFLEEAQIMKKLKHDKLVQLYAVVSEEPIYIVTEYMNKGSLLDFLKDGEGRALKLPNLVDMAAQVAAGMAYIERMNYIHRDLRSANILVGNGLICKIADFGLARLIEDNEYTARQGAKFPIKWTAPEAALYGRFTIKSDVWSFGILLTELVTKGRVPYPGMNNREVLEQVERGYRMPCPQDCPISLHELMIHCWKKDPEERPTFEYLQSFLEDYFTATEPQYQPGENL
SMILES,inhibition [1],inhibition [2],inhibition [3],inhibition [4],inhibition [5],inhibition [6],inhibition [7],inhibition [8],inhibition [9],inhibition [10]
COc1cc2ncn(-c3cc(OCc4ccccc4C(F)(F)F)c(C(C)=O)s3)c2cc1OC,8.03%,5.79%,9.81%,-2.34%,1.09%,-1.39%,-0.63%,5%,3.18%,0.57%
Fc1ccc(-c2ncn(C3CCNCC3)c2-c2ccnc(Oc3ccc4c(c3)OCO4)n2)cc1,3.17%,6.2%,10.9%,0.4%,2.16%,2.85%,3.42%,3.09%,3.51%,1.6%
Cc1nnc(-c2ccc(C)c(-c3ccc(C(=O)NCc4ccc(Cl)cc4)cc3)c2)o1,-1.62%,4.39%,5.02%,-3.42%,-3.35%,5.65%,6.19%,1.93%,1.98%,-2.09%
NC(=O)c1ccc(Oc2nccc(-c3c(-c4ccc(F)cc4)ncn3C3CCNCC3)n2)cc1,3.44%,6.86%,8.21%,5.51%,7.32%,7.88%,6.48%,3.06%,4.99%,3.1%
COc1ccc2cc(-c3c(-c4ccncc4)nc(-c4ccc(S(C)(=O)=O)cc4C)n3C)ccc2c1,7.37%,5.89%,13.1%,4.23%,3.79%,7.46%,5.18%,2.39%,2.25%,1.82%
Cc1ccc(C(=O)NC2CCC2)cc1-c1ccc(C(=O)NCC2CC2)cc1,2.7%,4.64%,6.65%,2.06%,3.83%,4.44%,5.62%,0.92%,1.77%,2.02%
CN(c1ccc(NC(=O)Nc2c(Cl)cccc2Cl)cc1)c1ccnc(Nc2cccc(CS(C)(=O)=O)c2)n1,12.4%,22.5%,48.9%,5.47%,4.63%,1.49%,3.45%,2.73%,4.71%,54.1%
COc1cc(Nc2ncc3c(C)nc(-c4cccc(C(F)(F)F)c4)n3n2)cc(OC)c1OC,39.7%,6.2%,22.6%,2.62%,5.74%,5.92%,8.95%,1.64%,3.39%,2.02%
CCc1nccc2c1nc(-c1nonc1N)n2CC,0.11%,11.6%,16.3%,-0.66%,2.4%,0.64%,0.74%,-0.83%,-1.07%,0.88%
C[C@@H](Oc1cc(-n2cnc3ccc(OC4CCN(C)CC4)cc32)sc1C(N)=O)c1ccccc1Cl,-4.42%,6.15%,13%,-9.14%,0.05%,10.4%,-1.99%,2.49%,3.03%,-2.4%
CCc1ccc(Oc2nccc(-c3c(-c4ccc(F)cc4)ncn3C3CCNCC3)n2)cc1,7.59%,4.84%,8.91%,5.24%,3.51%,5.54%,3.85%,2.18%,3.43%,2.08%
Cc1ccc(NC(=O)c2ccoc2)cc1-c1ccc(C(=O)NCC2CC2)cc1,1.16%,4.54%,5.55%,2.46%,1.25%,1.81%,3.42%,0.32%,0.32%,-0.83%
Fc1ccc(-c2nc3n(c2-c2ccncc2)CCS3)cc1,-3.64%,4.65%,7.02%,-2.12%,-4.05%,7.27%,5.39%,2.11%,1.09%,-1.96%
FC(F)(F)c1cccc(Nc2nccc(-c3cnn4nc(-c5ccccc5)ccc34)n2)c1,7.18%,1.72%,6.11%,-1.86%,-1.43%,-2.61%,1.45%,0.93%,0.27%,-0.41%
CNC(=O)c1cncc(/C=C/c2c(C)cccc2C)c1,29.6%,17.2%,58.9%,-3.76%,-5.13%,0.95%,4.95%,2.26%,1.08%,-3.14%
COC(=O)Nc1nc2ccc(Sc3ccc(NC(=O)Nc4cc(C(F)(F)F)ccc4F)cc3)cc2[nH]1,3.27%,39.5%,14.4%,10.6%,6.91%,2.28%,-0.75%,1.45%,-0.55%,0.19%
CCS(=O)(=O)c1ccc(OC)c(Nc2ncc(-c3ccccc3Cl)o2)c1,19.1%,4.06%,11.8%,1.62%,5.87%,-0.92%,3.26%,1.25%,3.78%,0.29%
CS(=O)(=O)CCNCc1cc(-c2cc3c(Nc4ccc(OCc5cccc(F)c5)c(Cl)c4)ncnc3s2)cs1,2.71%,6.52%,7.87%,5.7%,4.5%,11.5%,4.74%,1.69%,2.82%,1.89%
O=C(Nc1ccc(Oc2ccc3[nH]c(NC(=O)c4ccccc4)nc3c2)cc1)Nc1cc(C(F)(F)F)ccc1F,21.5%,7.45%,21.8%,10.6%,7.91%,2%,2.26%,2.66%,3.55%,1.11%
Fc1ccc(-c2c(-c3ccncc3)nc3n2CCS3)cc1,0.5%,2.36%,4.87%,-4.27%,-5.03%,5.99%,6.13%,0.59%,0.48%,-2.9%

SMILES,inhibition [1],inhibition [2],inhibition [3],inhibition [4],inhibition [5],inhibition [6],inhibition [7],inhibition [8],inhibition [9],inhibition [10]
CCc1cccc(CC)c1/C=C/c1cncc(C(=O)NC)c1,3.44%,5.19%,10%,3.36%,3.86%,1.7%,1.65%,5.5%,2.06%,0.83%
O=C(Nc1n[nH]c2cc(-c3cc(F)ccc3F)ccc12)C1CC1,6.73%,7.73%,8.12%,0.54%,2.05%,7.13%,4.97%,1.56%,0.94%,2.16%
COc1cc2ncn(-c3cc(OCc4cccs4)c(C(N)=O)s3)c2cc1OC,10.6%,4.48%,23.4%,-8.52%,-6.38%,-0.44%,2.03%,0.43%,1.63%,-1%
O=C1Nc2ccc(I)cc2C1=Cc1cc(Br)c(O)c(Br)c1,6.7%,6.42%,8.5%,5.43%,2.95%,6.33%,5.95%,0.52%,2.5%,1.48%
NC(=O)c1cc(-c2ccc(F)cc2)cc(-c2ccncc2)c1N,5.17%,6.59%,7.14%,2.14%,-0.61%,5.25%,5.27%,1.58%,1.32%,0.92%
NC(=O)c1cc(-c2ccncc2)cc(-c2ccccc2)c1N,37.6%,12.1%,43.7%,5.73%,5.9%,6.28%,6.25%,2.11%,1.56%,1.61%
COc1ccc(C2=C(N3CCc4ccccc43)C(=O)NC2=O)cc1,4.68%,8.17%,9.54%,4.43%,6.19%,4.83%,8.59%,2.42%,1.91%,1.76%
CN(C)CCOc1ccc(-c2cc(-c3ccc4c(c3)CCC4=NO)c(-c3ccncc3)o2)cc1,8%,-2.29%,2.91%,-3.2%,0.2%,3.17%,1.94%,-1.33%,-1.94%,-1.36%
O=C(Nc1n[nH]c2nc(-c3ccco3)ccc12)C1CC1,1.67%,3.22%,7.96%,1.21%,2.33%,-3.11%,0.45%,1.25%,0.79%,1.08%
CCC(=O)Nc1ccc(C)c(-c2ccc(C(=O)NCC3CC3)cc2)c1,4.1%,5.93%,4.04%,3.84%,1.32%,4.28%,5.36%,0%,1.59%,-0.06%
Fc1ccc(-c2ncn(CCCN3CCOCC3)c2-c2ccncc2)cc1,-2.27%,-1.42%,2.38%,2.24%,-1.55%,-0.34%,0.12%,-0.04%,0.12%,0.83%
COc1cc(C)c(N(C)C(=O)CN(C)C)cc1Nc1nc(Nc2cccc(F)c2C(N)=O)c2cc[nH]c2n1,-2.41%,2.52%,4.78%,31.2%,81.6%,52.5%,107%,5.09%,17.1%,-2.44%
COc1cc2ncn(-c3cc(OCCc4ccccc4)c(C(N)=O)s3)c2cc1OC,2.86%,2.34%,11.2%,1.99%,2.07%,2.51%,0.56%,2.17%,2.64%,1.33%
CCS(=O)(=O)c1ccc(OC)c(Nc2ncc(-c3cccc(-c4ccccc4F)c3)o2)c1,85.6%,16.9%,64.4%,2.3%,3.39%,2.01%,1.9%,-1.45%,-0.35%,0.42%
NCc1ccc(-n2c(-c3nonc3N)nc3cnccc32)cc1,0.2%,6.26%,10.4%,5.71%,8.21%,8.46%,8.17%,3.81%,2.5%,1.67%
c1ccc(-c2n[nH]cc2-c2ccnc(-c3ccc(OCCN4CCOCC4)cc3)c2)nc1,4.24%,1.69%,4.55%,-2.45%,-2.14%,-2.85%,-1.85%,-0.78%,-0.34%,5.52%
O=C(Nc1n[nH]c2nc(-c3ccc(O)cc3)c(Br)cc12)C1CC1,14.5%,12.2%,28.4%,5.22%,5.83%,7.55%,6.22%,1.99%,1.59%,2.89%
COc1cccc(/C=N/Nc2ncnc3c2cnn3-c2cccc(OC)c2)c1,7.98%,4.96%,6.95%,2.01%,1.32%,6.27%,3.35%,1.18%,1.31%,0.35%
O=C1Nc2ccccc2/C1=C/Nc1ccc(-n2cncn2)cc1,7.09%,5.82%,11.7%,10.8%,16.7%,9.38%,14.8%,2.54%,5.98%,1.26%
